Only some compounds are listed: those with a hit (about 7.8% of all), similar ones and a draw of the others.
Lassa entry inh – Lassa virus entry inhibition | Lassa virus pseudotype entry inhibition, cell reporter | Potency, µM (doses to about 37.9 µM), hits mostly inhibitors | 300,000 compounds, 1.2% hits | AID 540256; calls by dose curve; tested in HEK293 cells; also: nearly all actives have a fitted effect of over 50% in size
VACV Venus inh – inhibitors of vaccinia virus (Venus reporter) | Vaccinia virus Venus reporter expression, fluorescence | Potency, µM (doses to about 36.5 µM), usual class: inhibitors | 330,000 compounds, 0.46% hits; calls by dose curve; tested in A549 cells; also: nearly all actives have a fitted effect of over 30% in size
HCV inhibitor – blocks hepatitis C virus. Huh7.5.1 HCVcc-Cre infection, luciferase reporter, 44 h. Potency, µM (series often up to 41.8 µM), hits mostly inhibitors. 340,000 compounds, 3.4% hits. AID 651820; active = well fitted inhibition curve with a large enough effect; inconclusive = small, poorly fitted or top-dose-only effect, or another doubt; inactive = no such curve, though single readings can be large or run the other way
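Cells (1,000/well) were plated 4 h before compound, then infected with HCVcc-Cre virus (~0.5 moi). After 44 h further culture, infection was read as luciferase luminescence following a 15 min substrate incubation at room temperature.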
HCMV inh – inhibitors of human cytomegalovirus; AID 1259415; 410,000 compounds, 4.5% hits; HFF cells, HCMV-luciferase reporter, 72 h; hits give low values; activity change, negative = inhibition, % at 57.5 µM; in the data active = activity change below about -60%; inconclusive = no clear call, values can overlap the other calls; inactive = above about -39%
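After 16 h attachment at 37C, HFF cells received test compound and HCMV-luciferase (1 PFU/cell); reporter luminescence read 72 h later, data normalized against buffer-only and known inhibitor Salinomycin.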
VACV mCherry inh – vaccinia inhibition (mCherry reporter); Vaccinia virus mCherry reporter infection, fluorescence; Potency, µM (series often up to 36.5 µM), most hits filed as inhibitors; 310,000 compounds, 0.63% hits; AID 720579; calls by dose curve; tested in A549 cells; also: nearly all actives have a fitted effect of over 35% in size
Marburg entry inh – blocks Marburg virus binding to or entry into cells; AID 540276; Marburg virus pseudotyped entry inhibition, cell reporter; 300,000 compounds, 1.8% hits; Potency, µM (series often up to 37.8 µM), actives largely listed as inhibitors; calls by dose curve; tested in HEK293 cells
Numbers stand for hits; 0 = inactive; ? = inconclusive; - = no result shown; + = active, no number; [ ] = remark or other dose.

SMILES | Lassa entry inh | VACV Venus inh | HCV inhibitor | HCMV inh | VACV mCherry inh | Marburg entry inh
CC(=O)c1c(C)[nH]c(C(=O)CSc2nc3ccccc3n2C)c1C | ? | 0 | ? | -78 | 0 | ?
COc1ccc(F)cc1CSc1nnnn1-c1ccc(O)cc1 | ? | 0 | ? | -61.7 | ? | ?
CCOC(=O)Cc1nn(Cc2nc(-c3ccc(C#N)cc3)cs2)c(=O)c2ccccc12 | ? | 0 | 10µM | ? | 0 | ?
O=C(CCCCCN1C(=O)CCC1=O)Nc1ccc(Cl)c(C(F)(F)F)c1 | 0 | 0 | 0 | -64 | 0 | 0
COc1ccc(OC)c2sc(N(Cc3cccnc3)C(=O)c3ccc(C(C)=O)cc3)nc12 | ? | 0 | - | 0 | 0 | -
O=C(NCCCCO)c1c(-c2ccccc2)oc2c1C(OCCCCCO)CCC2 (stereo unspecified) | - | 0 | - | 0 | 0 | -
Cc1ccc2nc(CNC(=O)c3cc(NC(=O)c4ccccc4)cc4ncn(C5CCCC5)c34)cn2c1 | - | 0 | - | - | 0 | -
COc1ccccc1OCCC(=O)O | 0 | 0 | 0 | -90.8 | 0 | 0
CC(=O)c1c(C)[nH]c(C(=O)CSc2nnc(-c3ccco3)o2)c1C | ? | 0 | ? | 0 | 0 | 11µM
Fc1cccc(-c2cc3nc4c(c(N5CCOCC5)n3n2)CCCC4)c1 | 0 | 0 | 3.55µM | 0 | 0 | ?
Brc1ccc(-c2ccc(/C=N/Nc3nncc(-c4ccccc4)n3)o2)cc1 | 0 | 0 | 0 | ? | 0 | 0
CCOc1ccccc1NC(=O)c1cc2c(=O)oc3ccccc3c2s1 | ? | 0 | - | 0 | 0 | -
CCOc1cccc(C(=O)NC(=S)Nc2ccc(Cl)cc2C(=O)O)c1 | 0 | 0 | 0 | -60 | 0 | 0
CN(C)CCCNc1ncnc2scc(-c3ccccc3)c12 | 0 | 0 | ? | 0 | 0 | ?
CCCN(N=Nc1cccc([N+](=O)[O-])c1)c1cccc([N+](=O)[O-])c1 | 0 | 0 | 1.1µM | 0 | 0 | ?
CCOC(=O)Cc1nn(CC)c(=O)c2ccccc12 | - | - | 0 | 0 | - | -
COc1ccc(S(=O)(=O)NCc2nc(N3CCCC3)c3cccc(C)c3n2)cc1OC | - | 0 | - | - | 0 | -
O=C1OCc2cc(-c3ccccc3F)ccc21 | - | - | - | 0 | - | -
Cc1ccc(Nc2c3c(nc4ccccc24)CCC3)cc1F | 0 | ? | - | ? | 10µM | ?
CCOc1ccc(/C=C2\SC(=S)N(CCC(=O)N(CCO)c3ccccc3)C2=O)cc1 | ? | ? | ? | -99.9 | ? | ?
COC1=C(Br)C(=O)c2ncccc2C1=O | ? | 0 | ? | -69.0 | 0 | ?
CCOC(=O)[C@]12CCCC=C1N(Cc1ccc3c(c1)OCO3)C(=O)[C@H](CC(=O)NCc1cccc(C(F)(F)F)c1)C2 | - | ? | - | -65 | ? | -
COc1ccc(CN([C@H](C)CO)S(=O)(=O)N(Cc2ccccc2)[C@H](CO)C(C)C)cc1 | - | 0 | ? | 0 | 0 | -
CC(C)(C)OC(=O)N1CCC[C@H]1C(O)(c1ccccc1)c1ccccc1 | - | - | - | - | - | 0
Cc1cccc(-n2c(N)cc(=O)nc2SCC(=O)Nc2cc(C)on2)c1 | 0 | 0 | 0 | 0 | 0 | 0
SMILES | Lassa entry inh | VACV Venus inh | HCV inhibitor | HCMV inh | VACV mCherry inh | Marburg entry inh
Cc1ccc(-c2ccnc(-n3ncc(C(=O)N(C)CC4CCCN(C)C4)c3C)n2)o1 (stereo unspecified) | - | 0 | - | - | 0 | -
CCOC(=O)C(C)C(C)=O (stereo unspecified) | - | ? | 0 | - | 0.32µM | -
Cc1cccc(C(=O)Nc2nnc(S(=O)(=O)N(C)Cc3ccc(Cl)cc3)s2)c1 | 0 | 0 | - | ? | 0 | -
O=C(Cc1ccc(F)cc1)Nc1ccccc1N1CCCC1 | - | - | 0 | 0 | - | -
CCCCC(=O)N1CCN(c2nc3ccc(Br)cc3s2)CC1 | ? | 0 | 11.2µM | 0 | 0 | 0
CCOC(=O)c1scc(-c2ccc(C)cc2)c1S(=O)(=O)N1CCN(c2ccccc2F)CC1 | 0 | 0 | - | 0 | 0 | -
O=C(c1ccccc1)c1ccc2nc(-c3ccc(NC(=O)c4ccccc4Br)cc3)[nH]c2c1 | 0 | 0 | 25µM | 0 | 0 | 0
Cn1c(=O)c2c(nc(NCc3ccco3)n2Cc2ccccc2Cl)n(C)c1=O | 0 | 0 | ? | 0 | - | 0
